Assay in all cases: PBM binding z-score (relative to random genomic background probes); higher = stronger binding; sequences stand for … in GC…GCGATTGACAGCGTAGAATGAAGG
Experiment [1] deals with PPARg:RXRa DBDmut IVT, anti-RXR (DBD mutation: RXRa K156A/R161A, NR concentration 270 nM, RXRa partner concentration 90 nM). Summed up: (§1)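 Probes were double-stranded and carried 34-nt variable regions with direct-repeat seeds, single-nucleotide variants, half-site ablations and random human genomic background sequences, printed on custom Agilent 4×180K protein-binding microarrays. Arrays were incubated 1 h with ligand-free nuclear receptor dimers in PBS pH 7.4, 2% milk, 0.02% Triton X-100, 1 mM DTT, 0.2 mg/mL BSA and 0.4 mg/ml salmon testes DNA. Antibodies against each partner (one per run) detected binding, and scanned fluorescence was regression-normalized. Binding z-scores use the random background probes as reference.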

For experiment [2], the system named is PPARg:RXRa IVT, anti-PPARg (NR concentration 270 nM, RXRa partner concentration 90 nM). Summed up:
as §1

The test system of experiment [3] is PPARg DBDmut:RXRa IVT, anti-PPARg (DBD mutation: PPARg1 K132A/R137A, NR concentration 270 nM, RXRa partner concentration 90 nM). Summed up: as §1
Experiment [4] deals with PPARg DBDmut IVT, anti-PPARg (DBD mutation: PPARg1 K132A/R137A, NR concentration 270 nM). The method in brief: as §1
Experiment [5] concerns PPARg homodimer (NR concentration 180 nM). Summed up:
as §1

Experiment [6] deals with PXR:RXRa (NR concentration 270 nM, RXRa partner concentration 90 nM). The method in brief:
as §1

For experiment [7], the system named is PXR homodimer (NR concentration 270 nM). The method in brief:
as §1

Experiment [8] deals with RARa:RXR (NR concentration 270 nM, RXRa partner concentration 90 nM). Summed up:
as §1

For experiment [9], the system named is RARa homodimer (NR concentration 270 nM). Summed up:
as §1

The test system of experiment [10] is RARb:RXRa (NR concentration 270 nM, RXRa partner concentration 90 nM). Summed up: as §1
The subject of experiment [11] is RARb homodimer (NR concentration 270 nM). The method in brief: as §1
In experiment [12] the test system is RARg:RXRa (NR concentration 270 nM, RXRa partner concentration 90 nM). The method in brief: as §1
For experiment [13], the system named is RARg homodimer (NR concentration 270 nM). The method in brief: as §1
Experiment [14] concerns RXRa DBDmut IVT, anti-RXR (DBD mutation: RXRa K156A/R161A, NR concentration 90 nM). Summed up: as §1
Experiment [15] deals with RXRa homodimer (NR concentration 180 nM). The method in brief: as §1
For experiment [16], the system named is THRa:RXRa (NR concentration 90 nM, RXRa partner concentration 90 nM). The method in brief:
as §1

In experiment [17] the test system is THRa homodimer (NR concentration 90 nM). The method in brief:
as §1

In experiment [18] the test system is VDR homodimer (NR concentration 270 nM). Summed up:
as §1

As to TTACCAAGGAGAAGGTCGTTGATCCCTCTGTAGA, the PBM binding z-score in experiment [1] is -0.339; in experiment [2], -0.0762; in experiment [3], -0.116; in [4] it was 0.61; in experiment [5], 0.455; in experiment [6] it was 1.03. For the same sequence, the PBM binding z-score was -0.292 in experiment [7]; 1.34 in experiment [8]; -0.134 in [9]; 0.537 in experiment [10]; 0.592 in experiment [11]; 0.225 in [12]. Also, the PBM binding z-score in experiment [13] is 0.0485; in experiment [14] it was -0.392; in experiment [15], 1.27; in experiment [16], 0.759; in [17], -0.096; in experiment [18] it was 0.372.
Take CGTCCAAGGTCAGCAGGTCAGTGAAAGCGACGTG: the PBM binding z-score in experiment [1] is 2.94; in experiment [2], 3.8; in [3] it was 0.0823; in experiment [4], -0.0279; in [5], 3.81; in experiment [6] it was 3.7. The PBM binding z-score in [7] worked out at 0.523; in experiment [8], 4.76; in experiment [9], 0.465; in experiment [10], 5.34; in [11], 5.12; in [12], 6.35. Further, the PBM binding z-score came out at 6.64 in experiment [13]; 2.54 in experiment [14]; 4.82 in experiment [15]; 4 in experiment [16]; 2.28 in experiment [17]; 1.77 in experiment [18].
With GTGCCAAGGTGAATAGGTCGTTGATGAGTAGGCG, the PBM binding z-score in experiment [1] was 2.01; in experiment [2], 2.66; in experiment [3], 0.113; in experiment [4] it was -0.755; in [5] it was 1.02; in experiment [6], 0.425. The PBM binding z-score in experiment [7] was found to be 0.19; in experiment [8] it was 1.38; in experiment [9], 0.262; in [10], 2.09; in [11], 1.92; in experiment [12] it was 2.61. For the same sequence, the PBM binding z-score in experiment [13] was 1.46; in [14], -0.262; in experiment [15] it was 1.55; in [16] it was 1.72; in experiment [17], 0.56; in [18] it was -0.115.
Take CCTACTGGGGCATAAGGTTACCATAAGCCAGCCC: the PBM binding z-score in experiment [1] was 4.53; in experiment [2], 5.02; in experiment [3], 0.0293; in experiment [4], -0.184; in experiment [5], 1.28; in [6], 0.306. The PBM binding z-score in experiment [7] came to 0.0136; in [8], 1.42; in experiment [9] it was 0.103; in experiment [10] it was 1.74; in experiment [11], 1.86; in experiment [12] it was 1.78. The PBM binding z-score in experiment [13] is 1.29; in experiment [14] it was -0.346; in [15], 1.17; in experiment [16], 2.05; in experiment [17], 0.894; in experiment [18] it was -0.339.
For the sequence CGTCCAAGGCCAAGGTCAGTGAAAGAGACTCGAA, the PBM binding z-score in experiment [1] is 0.486; in experiment [2], 0.991; in [3], -1.04; in [4], -1.54; in experiment [5], 1.05; in [6], 1.53. Further, the PBM binding z-score was found to be 0.261 in experiment [7]; 2.04 in experiment [8]; 0.342 in experiment [9]; 3.58 in experiment [10]; 3.42 in experiment [11]; 2.86 in experiment [12]. For the same sequence, the PBM binding z-score in experiment [13] was found to be 3.7; in [14] it was 1.31; in [15], 1.83; in experiment [16] it was 2.87; in experiment [17], 1.51; in [18], 0.947.
On to CGTCAAAGTTCAACTTAGGTAACGTAAAGCACGC, for which the PBM binding z-score in experiment [1] was -0.00853; in [2], 2.1; in experiment [3], 0.537; in experiment [4], 0.683; in [5], 4.03; in experiment [6], 5.5. In addition, the PBM binding z-score worked out at 4.07 in [7]; 4.61 in experiment [8]; 2.1 in experiment [9]; 5.38 in [10]; 4.13 in experiment [11]; 6.16 in [12]. Also, the PBM binding z-score in experiment [13] is 6.72; in experiment [14] it was 4.76; in experiment [15], 5.38; in experiment [16] it was 5.19; in experiment [17], 0.769; in [18], 4.21.
With ACTATTAGTTGAGACGAGGGCAAGCGATAGGTTG, the PBM binding z-score in experiment [1] worked out at 0.296; in [2] it was 0.365; in experiment [3], 0.712; in experiment [4], 0.625; in experiment [5], 0.663; in experiment [6] it was 1.05. For the same sequence, the PBM binding z-score in experiment [7] is 0.306; in experiment [8] it was 0.73; in experiment [9] it was 0.56; in experiment [10] it was 0.659; in [11], 1.06; in experiment [12] it was 0.352. Further, the PBM binding z-score amounted to 0.635 in [13]; 0.63 in experiment [14]; 0.484 in experiment [15]; 2.28 in experiment [16]; 0.357 in experiment [17]; 0.593 in [18].
Turning to CCTTACGGGTCACTCCAGGTTATAACATCGGAGT, the PBM binding z-score in experiment [1] was found to be 2.06; in experiment [2], 3.72; in experiment [3], 1.23; in [4], 0.622; in experiment [5], 1.05; in [6], 4.66. Besides, the PBM binding z-score was 0.462 in experiment [7]; 3.51 in experiment [8]; -0.23 in [9]; 3.67 in experiment [10]; 3 in experiment [11]; 4.24 in [12]. Also, the PBM binding z-score in [13] came to 3.97; in experiment [14], 1.31; in experiment [15] it was 4.36; in experiment [16], 5.32; in [17] it was 0.437; in experiment [18], 1.19.

Source of the values: the supplement of paper PMC6555819.
